# Earlier results as cited in PubChem BioAssay AID977611.
# Out of some 3,900 compounds screened, about 3,900 (100%) were called active. Cut-off not given; nearly all actives show Kd up to about 4200 µM. The set was probably picked from earlier hits. Some of the results follow. Numbered stars: 1 amine (or outer) side, 2 acyl side, 3 side chain; on linkers, the order of the positions; unused ones are H or OH. Starred links: 1 amine or outer side, 2 acyl side, 3 side chain; linkers in the order of their positions; H or OH if unused. Where a SMILES comes first, the peptide text is derived from it. Non-standard residues stand in square brackets, D forms with d. Square brackets hold non-standard residues; d marks the D form. Residues, ends and D or L forms follow the SMILES beside them. Peptide text beside a SMILES is read from it. [ ]: non-standard residue; d: D form. X1 = O=C([C@H](Cc1ccc(O[P+](O)(O)O)cc1)N[*:1])[*:2]; Orn(CH(NH2)2) = NC(N)NCCC[C@H](N)C(=O)O; Pro(4,5-dehydro) = O=C(O)[C@@H]1CC=CN1
# Test: PubChem AID 977611
# Settings: PDB protein-ligand complexes, literature Kd
compound,measurement,setting,value
O=C(CO[P+](O)(O)O)NO,Kd,"protein: Fructose-bisphosphate aldolase, PDB entry 4del",0.0211 µM (active)
O=C(O)[C@H](O)CO[P+](O)(O)O,Kd,"protein: human phosphoglycerate kinase, PDB entry 3c39",109 µM (active)
O=C(O)CO[P+](O)(O)O,Kd,"protein: TRIOSEPHOSPHATE ISOMERASE (A198V, C202A, C222N mutation), PDB entry 4bi6",113 µM (active)
same,Kd,"protein: TRIOSEPHOSPHATE ISOMERASE (C202A mutation), PDB entry 4bi7",26.4 µM (active)
O=C(CO)[C@@H](O)[C@H](O)[C@H](O)CO[P+](O)(O)O,Kd,"protein: Glucokinase regulatory protein, PDB entry 3w0l",0.095 µM (active)
O=C(O)c1ccc(-c2ccc(C(=S)NCc3ccc(-c4ccnn4-c4ccc(Cl)c(Cl)c4)cc3)c(Cl)c2)o1,Kd,"protein: Replication protein A 70 kDa DNA-binding subunit, PDB entry 4lwc",0.19 µM (active)
COCCO[C@@H]1COCCOC[C@H]1OCCOC,Kd,"protein: METAL-BINDING PROTEIN YODA, PDB entry 4aw8",0.022 µM (active)
C[C@@H](O)[C@H](NC(=O)[C@@H]1CCCN1C(=O)[C@H](CO[P+](O)(O)O)NC(=O)[C@H](Cc1ccc(O)cc1)NC(=O)[C@H](CO)NC(=O)[C@@H]1CCCN1)C(=O)N[C@@H](CO[P+](O)(O)O)C(=O)N1CCC[C@H]1C=O,Kd,"protein: CTD INTERACTING DOMAIN of RNA processing factor SCAF8(R112T), PDB entry 3d9p",29 µM (active)
C[C@@H](O)[C@H](NC(=O)[C@@H]1CCCN1C(=O)[C@H](CO[P+](O)(O)O)NC(=O)[C@H](Cc1ccc(O)cc1)NC(=O)[C@H](CO)NC(=O)[C@@H]1CCCN1)C(=O)N[C@@H](CO)C(=O)N1CCC[C@H]1C(=O)N[C@@H](CO)C(=O)O,Kd,"protein: Rtt103 CTD-interacting domain, PDB entry 2l0i",15 µM (active)
C[C@@H](O)[C@H](NC(=O)[C@@H]1CCCN1C(=O)[C@H](CO)NC(=O)[C@H](Cc1ccc(O)cc1)NC(=O)[C@H](CO)NC(=O)[C@@H]1CCCN1)C(=O)N[C@@H](CO)C(=O)N1CCC[C@H]1C(=O)N[C@H](C=O)CO (H-PSYSPTSPS-aldehyde),Kd,"protein: CTD INTERACTING DOMAIN of RNA processing factor SCAF8(N15M/Y17M), PDB entry 3d9o",1000 µM (active)
NC(=S)Nc1ccc(C[C@H](CN(CC(=O)O)[C@H]2CCCC[C@@H]2N(CC(=O)O)CC(=O)O)N(CC(=O)O)CC(=O)O)cc1,Kd,"protein: Neutrophil gelatinase-associated lipocalin (mutation), PDB entry 4iaw",0.000234 µM (active)
same,Kd,"protein: Neutrophil gelatinase-associated lipocalin (mutation), PDB entry 4iax",0.000273 µM (active)
N#CCCNc1nonc1-c1nc2ccccc2n1CC(=O)c1ccc(N)cc1,Kd,"protein: Tubulin, PDB entry 4o2a",1.8 µM (active)
CC[C@H](C)[C@H](N)C(=O)N[C@@H](CO)C(=O)N[C@@H](CCCNC(N)N)C(=O)N[C@@H](CO)C(=O)N[C@H](C(=O)N[C@@H](CO[P+](O)(O)O)C(=O)N1CCC[C@H]1C(=O)N[C@H](C(=O)N[C@@H](Cc1ccccc1)C(=O)N[C@@H](CC(N)=O)C(=O)N[C@@H](CCCCN)C(=O)N[C@@H](CCC(N)=O)C(=O)O)[C@@H](C)O)[C@@H](C)O,Kd,"protein: Breast cancer type 1 susceptibility protein, PDB entry 1t29",0.9 µM (active)
CC(C)C[C@H](NC(=O)[C@@H]1CCCN1C(=O)CNC(=O)[C@H](Cc1ccccc1)NC(=O)[C@@H](N)CC(=O)O)C(=O)N[C@H](C(=O)NCC(=O)N[C@@H](C)C(=O)O)C(C)C (H-DFGPLVGA-OH),Kd,"protein: ?-adaptin ear domain of GGA3, PDB entry 1p4u",5 µM (active)
CSCC[C@H](NC(=O)[C@@H]1CCCN1C(=O)[C@H](Cc1ccc(O)cc1)NC(=O)[C@@H](N)Cc1ccccc1)C(=O)N[C@@H](CC(C)C)C(=O)N[C@@H](CCCNC(N)N)C(=O)N[C@@H](Cc1ccc(O)cc1)C(=O)N[C@H](C(=O)N[C@@H](CC(N)=O)C(=O)NCC(=O)N1CCC[C@H]1C(=O)N1CCC[C@H]1C(=O)N1CCC[C@H]1C(=O)N[C@H](C(=O)O)[C@@H](C)O)[C@@H](C)O (H-FYPML[Orn(CH(NH2)2)]YTNGPPPT-OH),Kd,"protein: SUN domain-containing protein 2, PDB entry 4fi9",0.0456 µM (active)
CC(C)[C@H](NC(=O)[C@H](CCCNC(N)N)NC(=O)[C@@H](NC(=O)[C@@H]1CCCN1)[C@@H](C)O)C(=O)N[C@@H](CO)C(=O)N[C@@H](CO[P+](O)(O)O)C(=O)N1CCC[C@H]1C(=O)N[C@H](C(=O)N[C@@H](Cc1ccccc1)C(=O)NCC(=O)N[C@@H](C)C(=O)N[C@H](C(=O)O)[C@@H](C)O)C(C)C,Kd,"protein: Breast cancer type 1 susceptibility protein, PDB entry 1y98",3.7 µM (active)
CC[C@H](C)[C@H](NC(=O)[C@H](CCCNC(N)N)NC(=O)[C@H](CC(N)=O)NC(=O)[C@H](Cc1ccccc1)NC(=O)[C@@H](NC(=O)[C@@H]1CCCN1C(=O)[C@H](CC(C)C)NC(=O)[C@H](CCCNC(N)N)NC(=O)[C@@H](N)CCCNC(N)N)[C@@H](C)CC)C(=O)N[C@@H](CO)C(=O)N[C@H](C(=O)N[C@@H](CO)C(=O)O)C(C)C (H-[Orn(CH(NH2)2)][Orn(CH(NH2)2)]LPIFN[Orn(CH(NH2)2)]ISVS-OH),Kd,"protein: CCR4-NOT transcription complex subunit 1, PDB entry 4j8s",2 µM (active)
NC(N)NCCC[C@H](N)C(=O)N[C@@H](CO)C(=O)N[C@@H](Cc1ccccc1)C(=O)N[C@@H](CO[P+](O)(O)O)C(=O)N[C@@H](CCC(=O)O)C(=O)N1CCC[C@H]1C(=O)N[C@@H](Cc1ccccc1)C(=O)NCC(=O)O,Kd,"protein: 14-3-3 protein epsilon, PDB entry 3ual",1.55 µM (active)
C[C@H](N)C(=O)N[C@@H](CS)C(=O)N[C@@H](CO[P+](O)(O)O)C(=O)N1CCC[C@H]1C(=O)N[C@@H](CCC(N)=O)C(=O)N[C@@H](Cc1ccccc1)C(=O)NCC(=O)O,Kd,"protein: Breast cancer type 1 susceptibility protein, PDB entry 4igk",28.2 µM (active)
CSCC[C@H](NC(=O)[C@@H]1CCCN1C(=O)[C@H](CC(N)=O)NC(=O)[C@@H]1CCCN1C(=O)[C@H](Cc1cnc[nH]1)NC(=O)[C@@H](N)CC(C)C)C(=O)N[C@@H](Cc1ccc(O[P+](O)(O)O)cc1)C(=O)N[C@@H](C)C(=O)N[C@@H](CCCNC(N)N)C(=O)O (H-LHPNPM[X1]A[Orn(CH(NH2)2)]-OH),Kd,"protein: Protein Dok7(PH-PTB), PDB entry 3ml4",4.7 µM (active)
CC(C)C[C@H](NC(=O)[C@H](CCCNC(N)N)NC(=O)[C@H](Cc1ccccc1)NC(=O)[C@@H](N)CC(C)C)C(=O)N[C@@H](CCCNC(N)N)C(=O)N[C@@H](Cc1c[nH]cn1)C(=O)N[C@@H](Cc1ccccc1)C(=O)N1CCC[C@H]1C(=O)N[C@@H](CS)C(=O)NCC(=O)N[C@@H](CC(N)=O)C(=O)N[C@H](C(=O)N[C@@H](CC(N)=O)C(=O)N[C@@H](Cc1ccc(O)cc1)C(=O)NCC(=O)N[C@@H](Cc1ccc(O)cc1)C(=O)N[C@@H](CCC(N)=O)C(=O)N[C@@H](CCC(N)=O)C(=O)N[C@@H](CCC(N)=O)C(=O)O)C(C)C (HELM PEPTIDE1{L.F.[NC(N)NCCC[C@H](N[*:1])C(=O)[*:2]].L.[NC(N)NCCC[C@H](N[*:1])C(=O)[*:2]].H.F.P.C.G.N.V.N.Y.G.Y.Q.Q.Q}$$$$V2.0),Kd,"protein: PTB domain of SNT-2, PDB entry 2kup",0.2 µM (active)
CC(C)[C@H](NC(=O)[C@@H]1CCCN1C(=O)[C@H](CO[P+](O)(O)O)NC(=O)[C@@H](N)CCCNC(N)N)C(=O)N[C@@H](Cc1ccccc1)C(=O)N[C@@H](CO)C(=O)O,Kd,"protein: Breast cancer type 1 susceptibility protein, PDB entry 4ifi",3.34 µM (active)
C[C@H](NC(=O)[C@H](CCC(=O)O)NC(=O)[C@@H]1CCCN1C(=O)[C@H](Cc1ccccc1)NC(=O)[C@@H](NC(=O)[C@@H]1CCCN1C(=O)[C@H](CO[P+](O)(O)O)NC(=O)[C@H](CCC(N)=O)NC(=O)[C@@H]1CCCN1)[C@@H](C)O)C(=O)NCC(=O)O,Kd,"protein: Breast cancer type 1 susceptibility protein(BRCA1), PDB entry 3coj",5.2 µM (active)
CC(C)C[C@H](NC(=O)CNC(=O)[C@H](CC(N)=O)NC(=O)[C@@H](N)Cc1ccccc1)C(=O)N[C@H](C(=O)N[C@@H](CO[P+](O)(O)O)C(=O)N1CCC[C@H]1C(=O)N[C@@H](CCC(N)=O)C(=O)N[C@@H](CCCNC(N)N)C(=O)N[C@@H](CO[P+](O)(O)O)C(=O)O)[C@@H](C)O,Kd,"protein: Saccharomyces cerevisiae Skp1 and Cdc4 (263-744), PDB entry 3v7d",0.41 µM (active)
CC[C@H](C)[C@H](NC(=O)[C@@H](NC(=O)[C@@H](N)CC(C)C)C(C)C)C(=O)N[C@@H](C)C(=O)NCC(=O)N[C@@H](CC(N)=O)C(=O)N1CCC[C@H]1C(=O)N[C@@H](C)C(=O)N[C@@H](Cc1ccc(O[P+](O)(O)O)cc1)C(=O)N[C@@H](CCCNC(N)N)C(=O)N[C@@H](CO)C(=O)O (H-LVIAGNPA[X1][Orn(CH(NH2)2)]S-OH),Kd,"protein: PTB domain of insulin receptor substrate-1(IRS-1), PDB entry 1irs",6 µM (active)
"CC(C)C[C@H](NC(=O)[C@H](CC(C)C)NC(=O)[C@H](CCC(=O)O)NC(=O)[C@@H]1CC=CN1C(=O)[C@H](C)NC(=O)[C@@H]1CCCN1)C(=O)NCC(=O)O (H-PA[Pro(4,5-dehydro)]ELLG-OH)",Kd,"protein: anti-hinge rabbit antibody 2095-2, PDB entry 4o4y",0.0155 µM (active)
CC(C)C[C@H](NC(=O)[C@H](CC(N)=O)NC(=O)[C@H](Cc1ccccc1)NC(=O)[C@@H](N)CO)C(=O)N[C@@H](C)C(=O)N1CCC[C@H]1C(=O)N[C@@H](CC(C)C)C(=O)NCC(=O)N[C@@H](CCCNC(N)N)C(=O)N[C@@H](CCCNC(N)N)C(=O)N[C@@H](CCCNC(N)N)C(=O)N[C@H](C(=O)N[C@@H](CCC(N)=O)C(=O)N[C@@H](CO)C(=O)N[C@@H](CCC(N)=O)C(=O)O)C(C)C (H-SFNLAPLG[Orn(CH(NH2)2)][Orn(CH(NH2)2)][Orn(CH(NH2)2)]VQSQ-OH),Kd,"protein: Telomeric repeat-binding factor 2(TRF2 TRFH domain), PDB entry 3bu8",0.12 µM (active)
C[C@H]1O[C@H](O[C@H]2[C@H](O)[C@@H](O)[C@@H](O[C@H]3[C@H](O)[C@@H](O)[C@@H](O)O[C@@H]3CO)O[C@@H]2CO)[C@H](O)[C@@H](O)[C@@H]1N[C@H]1CC(CO)[C@@H](O)[C@H](O)[C@H]1O (some centres not stated),Kd,"protein: Carbohydrate ABC transporter substrate-binding protein, CUT1 family (TC 3.A.1.1.-) EUR_01830, PDB entry 4uac",0.288 µM (active)
C[C@@H]1O[C@@H](O)[C@H](O)[C@H](O)[C@H]1O[C@H]1O[C@H](CO)[C@@H](O)[C@H](O[C@H]2O[C@H](C)[C@@H](O)C[C@H]2O)[C@@H]1O[C@H]1O[C@H](CO)[C@H](O)[C@H](O[C@@H]2O[C@@H](C)[C@H](O[C@H]3O[C@H](CO)[C@@H](O)[C@H](O[C@H]4O[C@H](C)[C@@H](O)C[C@H]4O)[C@@H]3O[C@H]3O[C@H](CO)[C@H](O)[C@H](O)[C@H]3O)[C@@H](O)[C@H]2O)[C@H]1O,Kd,"protein: Bifunctional tail protein, PDB entry 3th0",75.8 µM (active)
OC[C@H]1O[C@H](O[C@H]2[C@H](O)[C@@H](O)[C@@H](O[C@H]3[C@H](O)[C@@H](O)[C@@H](O[C@H]4[C@H](O)[C@@H](O)[C@@H](O)O[C@@H]4CO)O[C@@H]3CO)O[C@@H]2CO)[C@H](O)[C@@H](O)[C@@H]1O,Kd,"protein: Outer membrane protein SusF, PDB entry 4fe9",990 µM (active)
O=C1O[C@H](CO)[C@@H](O[C@@H]2O[C@H](CO)[C@@H](O)[C@H](O)[C@@H]2O)[C@H](O)[C@@H]1O,Kd,"protein: ABC transporter substrate-binding protein MnBP3, PDB entry 4pft",0.0023 µM (active)
